# Laboratory results published in PubChem BioAssay (EPA / NIEHS).
# Calls of active or inactive are those of the source. Rule for the calls: active = hit-call score of the fitted dose curve at least 0.9, where 1 is the maximum; inactive = score below 0.9.
# What was measured:
# [1] = ATG_CRE_CIS: Attagene CIS-FACTORIAL HepG2 Assay for human cAMP Responsive Element (CRE) binding protein 3 (AID 2282926); settings: HepG2 CRE cis-reporter, Attagene multiplexed mRNA; actives raise or lower the signal
# Outline: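 Multiplexed transcription-unit reporters transfected into HepG2; 24 h dosing; RT-PCR/capillary electrophoresis fluorescence read-out; bidirectional fit vs DMSO.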
# [2] = target: CCAAT/enhancer-binding protein beta (Homo sapiens) (UniProt P17676); assay: ATG_C_EBP_CIS: Attagene CIS-FACTORIAL HepG2 Assay for human CCAAT/Enhancer Binding Protein (C/EBP) beta (AID 2282927); settings: HepG2 Attagene cis-factorial transcription factor reporter; actives raise or lower the signal
# Outline: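 Endogenous C/EBPb-driven reporter transcripts measured in transfected human HepG2 cells at 24 h via RT-PCR and capillary electrophoresis of labelled fragments. Activity fitted in both directions relative to DMSO baseline.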
# [3] = ATG_CMV_CIS: Attagene CIS-FACTORIAL HepG2 Assay for human CMV (Internal Marker) (AID 2282928); settings: HepG2 CMV promoter reporter, transcription factor profiling; actives raise or lower the signal;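 note: endpoint acts as a background internal control marker rather than a target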
# Outline: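 Endogenous transcription factor activity read in HepG2 via transfected cis-promoter reporter units. After 24 h dosing, reporter mRNA measured by RT-PCR/capillary electrophoresis; gain or loss of signal fit relative to DMSO.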
# [4] = ATG_DR4_LXR_CIS: Attagene CIS-FACTORIAL HepG2 Assay for human Liver X Receptor (LXR), DR4 submotif (AID 2282929); settings: HepG2 Attagene DR4 cis-reporter, mRNA transcription; actives raise or lower the signal
# Outline: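 DR4 cis-reporter in HepG2, 24 h exposure. Detection: RT-PCR, 6-FAM labelling, CE fragment analysis. Endpoint fitted bidirectionally, DMSO = baseline.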
# [5] = target: Aryl hydrocarbon receptor (Homo sapiens) (UniProt P35869); assay: ATG_Ahr_CIS: Attagene CIS-FACTORIAL HepG2 Assay for human Aryl Hydrocarbon Receptor (Ahr) (AID 2282930); settings: HepG2 AhR cis-factorial reporter transcription; actives raise or lower the signal
# Outline: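 Reporter mRNA levels, quantified by RT-PCR and fluorescent capillary electrophoresis, reflect endogenous AhR transcriptional activity in HepG2 cells carrying transfected cis-promoter reporter constructs. Readout at 24 h post-dose; gain or loss fitted against DMSO baseline.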
# [6] = ATG_AP_1_CIS: Attagene CIS-FACTORIAL HepG2 Assay for human Activator Protein 1 (AP-1) (AID 2282931); settings: HepG2 Attagene cis-factorial AP-1 reporter mRNA; actives raise or lower the signal
# Outline: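 Cis-regulated reporter units transiently expressed in HepG2 report endogenous transcription-factor activity. Signal: reporter mRNA at 24 h, via RT-PCR and fluorescent capillary electrophoresis. Endpoint derived by bidirectional fitting, DMSO as negative control.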
# [7] = ATG_AP_2_CIS: Attagene CIS-FACTORIAL HepG2 Assay for human Activator Protein 2 (AP-2) (AID 2282932); settings: HepG2 AP-2 cis-reporter, Attagene transcription factor profiling; actives raise or lower the signal
# Outline: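 HepG2, transient MRTU transfection, cis-regulated reporters; 24 h compound exposure; RNA isolated, RT-PCR, 6-FAM labelling, HpaI digest, CE fluorescence. DMSO = negative control/baseline, bidirectional fit.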
# [8] = ATG_BRE_CIS: Attagene CIS-FACTORIAL HepG2 Assay for human Bone Morphogenetic Protein (BMP) Response Element (BRE) (AID 2282933); settings: HepG2 BMP response element reporter, Attagene transcription factor profiling; actives raise or lower the signal
# Outline: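 Endogenous transcription factor activity read in transiently transfected HepG2 cells after 24 h chemical exposure. Bidirectional curve fitting against DMSO; readout is reporter transcript level by RT-PCR with capillary electrophoresis of labelled products.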
# [9] = target: Transcription factor E2F1 (Homo sapiens) (UniProt Q01094); assay: ATG_E2F_CIS: Attagene CIS-FACTORIAL HepG2 Assay for human E2F Transcription Factor 1 (AID 2282935); settings: HepG2 Attagene cis-reporter, E2F reporter RNA transcripts; actives raise or lower the signal
# Outline: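 Cis-element reporter mRNA induction in transiently transfected HepG2, 24 h exposure. Activity fitted in both directions relative to DMSO negative control.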
# [10] = ATG_E_Box_CIS: Attagene CIS-FACTORIAL HepG2 Assay for human Enhancer Box (E-box) (AID 2282936); settings: HepG2 E-box cis-reporter transcription, actives raise or lower the signal
# Outline: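 Cells: HepG2 (human liver), transient MRTU transfection. Exposure 24 h. RNA → oligo(dT) RT → PCR → 6-FAM label → HpaI → CE. Activity fitted both directions relative to DMSO.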
# [11] = ATG_M_61_CIS: Attagene CIS-FACTORIAL HepG2 Assay for M61 Transcription Factor (Internal Marker) (AID 2282937); settings: HepG2 Attagene CIS-FACTORIAL M61 internal marker reporter; actives raise or lower the signal
# Outline: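 Background-control endpoint: HepG2 cells with cis-regulated reporter constructs, 24 h exposure, reporter mRNA detected via fluorescent primer extension and capillary electrophoresis; values from bidirectional fitting with DMSO baseline.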
# [12] = ATG_EGR_CIS: Attagene CIS-FACTORIAL HepG2 Assay for human Early Growth Response 1 (EGR1) (AID 2282938); settings: HepG2 Attagene CIS-FACTORIAL EGR reporter mRNA; actives raise or lower the signal
# Outline: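 Endpoint derived by bidirectional fitting versus DMSO vehicle. Method: cis-promoter reporter units transfected into HepG2, 24 h dosing, RNA isolation, RT-PCR with 6-FAM primer extension and HpaI digestion, then capillary electrophoresis fluorescence detection.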
# [13] = ATG_M_19_CIS: Attagene CIS-FACTORIAL HepG2 Assay for M19 Transcription Factor (Internal Marker) (AID 2282939); settings: HepG2 Attagene CIS-FACTORIAL M19 internal marker reporter; actives raise or lower the signal
# Outline: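 Internal marker readout, fitted in both directions against DMSO, from HepG2 cells carrying transfected cis-element reporter constructs; RT-PCR and capillary electrophoresis of reporter mRNA after 24 h exposure.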
# [14] = ATG_Ets_CIS: Attagene CIS-FACTORIAL HepG2 Assay for human Erythroblast Transformation Specific (ETS) (AID 2282941); settings: HepG2 ETS cis-reporter transcription, actives raise or lower the signal
# Outline: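 Steps: transfect HepG2 with multiple reporter units; treat compound 24 h; isolate RNA, DNase-treat, reverse-transcribe; PCR-amplify, label with 6-FAM, digest with HpaI; separate by capillary electrophoresis. Activity fitted both directions versus DMSO.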
# [15] = target: Hepatocyte nuclear factor 3-beta (Homo sapiens) (UniProt Q9Y261); assay: ATG_FoxA2_CIS: Attagene CIS-FACTORIAL HepG2 Assay for human Forkhead box A2 (FOXA2) (AID 2282942); settings: HepG2 cis-reporter transcription factor activity, 24 h; actives raise or lower the signal
# Outline: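 Measured: reporter mRNA induction or loss in HepG2 transiently carrying multiple cis-regulated reporter units, 24 h after dosing. Quantified by RT-PCR plus capillary electrophoresis, normalised to DMSO.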
# [16] = ATG_FoxO_CIS: Attagene CIS-FACTORIAL HepG2 Assay for human Forkhead box O (FoxO) (AID 2282943); settings: HepG2 Attagene cis-reporter, FoxO element, mRNA; actives raise or lower the signal
# Outline: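 Endogenous transcription factor activity read from multiplexed cis-promoter reporter transcripts in transiently transfected HepG2, 24 h after dosing. Reporter RNA measured via RT-PCR plus capillary electrophoresis of FAM-labeled products; gain or loss relative to DMSO.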
# [17] = ATG_GATA_CIS: Attagene CIS-FACTORIAL HepG2 Assay for human GATA Binding Protein (AID 2282944); settings: HepG2 GATA cis-element reporter, Attagene multiplex mRNA; actives raise or lower the signal
# Outline: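 Reporter transcripts from a GATA cis-regulated unit, among multiplexed reporters in transfected HepG2 cells, were measured by RT-PCR with capillary electrophoresis after 24 h dosing. Induction or loss scored relative to DMSO.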
# [18] = ATG_ERE_CIS: Attagene CIS-FACTORIAL HepG2 Assay for Estrogen Response Element (ERE) (AID 2282940); settings: HepG2 ERE cis-reporter, Attagene RNA transcript; actives raise or lower the signal
# Outline: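 After 24 h compound treatment, RNA from transfected HepG2 cells was reverse-transcribed, reporter cDNA PCR-amplified, FAM-labelled, HpaI-cut and resolved by capillary electrophoresis. ERE-driven cis reporter transcripts reflect endogenous factors; gain or loss scored against DMSO.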
# Sequence of Aryl hydrocarbon receptor (Homo sapiens) (P35869 whole entry, looked up): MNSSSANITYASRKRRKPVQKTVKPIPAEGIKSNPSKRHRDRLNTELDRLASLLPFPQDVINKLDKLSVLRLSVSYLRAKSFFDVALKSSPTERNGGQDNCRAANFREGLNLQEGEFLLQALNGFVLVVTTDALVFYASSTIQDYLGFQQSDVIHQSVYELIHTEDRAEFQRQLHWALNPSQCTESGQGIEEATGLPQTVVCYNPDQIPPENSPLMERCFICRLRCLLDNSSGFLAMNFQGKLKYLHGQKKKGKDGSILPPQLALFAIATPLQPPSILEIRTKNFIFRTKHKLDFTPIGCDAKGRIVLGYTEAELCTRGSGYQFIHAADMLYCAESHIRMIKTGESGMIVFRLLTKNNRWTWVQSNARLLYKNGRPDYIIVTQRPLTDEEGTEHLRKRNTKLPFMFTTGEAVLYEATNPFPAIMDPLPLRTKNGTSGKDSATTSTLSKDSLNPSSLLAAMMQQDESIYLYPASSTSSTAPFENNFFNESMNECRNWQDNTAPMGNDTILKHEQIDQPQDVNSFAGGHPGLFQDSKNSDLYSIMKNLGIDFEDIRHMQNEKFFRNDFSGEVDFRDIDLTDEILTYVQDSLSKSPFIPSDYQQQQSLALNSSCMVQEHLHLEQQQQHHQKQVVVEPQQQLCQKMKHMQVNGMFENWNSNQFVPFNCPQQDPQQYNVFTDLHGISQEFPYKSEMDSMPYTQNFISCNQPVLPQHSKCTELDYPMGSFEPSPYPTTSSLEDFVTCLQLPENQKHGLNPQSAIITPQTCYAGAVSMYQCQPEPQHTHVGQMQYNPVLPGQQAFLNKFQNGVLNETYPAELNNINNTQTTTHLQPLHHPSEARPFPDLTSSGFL
# Sequence of Transcription factor E2F1 (Homo sapiens) (Q01094 whole entry, looked up): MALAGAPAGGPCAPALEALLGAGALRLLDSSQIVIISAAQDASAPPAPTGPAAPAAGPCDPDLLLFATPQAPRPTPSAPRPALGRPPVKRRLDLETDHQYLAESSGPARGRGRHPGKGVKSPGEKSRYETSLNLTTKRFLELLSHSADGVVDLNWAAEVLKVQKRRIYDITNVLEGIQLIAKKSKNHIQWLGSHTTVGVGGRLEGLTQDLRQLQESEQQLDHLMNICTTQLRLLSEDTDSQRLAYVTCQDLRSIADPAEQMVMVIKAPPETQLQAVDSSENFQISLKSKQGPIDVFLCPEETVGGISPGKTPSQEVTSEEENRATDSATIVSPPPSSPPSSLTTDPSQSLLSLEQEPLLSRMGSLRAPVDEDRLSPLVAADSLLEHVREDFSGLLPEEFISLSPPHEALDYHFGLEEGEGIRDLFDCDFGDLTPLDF
# Sequence of CCAAT/enhancer-binding protein beta (Homo sapiens) (P17676 whole entry, looked up, the tested form may be a part): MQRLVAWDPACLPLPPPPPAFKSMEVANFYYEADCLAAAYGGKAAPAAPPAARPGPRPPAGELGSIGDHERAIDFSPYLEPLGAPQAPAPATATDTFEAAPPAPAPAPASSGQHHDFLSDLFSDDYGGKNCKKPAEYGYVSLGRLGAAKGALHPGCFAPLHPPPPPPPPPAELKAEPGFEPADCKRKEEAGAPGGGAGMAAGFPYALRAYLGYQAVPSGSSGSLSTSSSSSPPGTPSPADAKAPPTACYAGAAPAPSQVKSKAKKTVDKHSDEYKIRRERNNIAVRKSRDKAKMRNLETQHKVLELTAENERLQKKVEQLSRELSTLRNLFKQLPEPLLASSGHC
# Sequence of Hepatocyte nuclear factor 3-beta (Homo sapiens) (Q9Y261 whole entry, looked up): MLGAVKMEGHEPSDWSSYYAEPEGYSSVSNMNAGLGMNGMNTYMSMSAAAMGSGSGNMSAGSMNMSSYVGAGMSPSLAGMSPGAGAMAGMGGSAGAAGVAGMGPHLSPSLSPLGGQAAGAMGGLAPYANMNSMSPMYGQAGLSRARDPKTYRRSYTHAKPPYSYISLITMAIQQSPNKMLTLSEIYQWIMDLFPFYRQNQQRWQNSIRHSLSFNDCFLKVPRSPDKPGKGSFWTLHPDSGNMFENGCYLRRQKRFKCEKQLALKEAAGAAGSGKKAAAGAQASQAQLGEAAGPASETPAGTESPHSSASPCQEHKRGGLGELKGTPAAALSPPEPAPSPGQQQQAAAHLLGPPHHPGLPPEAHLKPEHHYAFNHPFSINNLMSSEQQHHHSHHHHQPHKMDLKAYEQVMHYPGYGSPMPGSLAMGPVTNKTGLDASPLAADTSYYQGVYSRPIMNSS
smiles,measurement,setting,value
C=CC(O)CCCCC (centres undefined),outcome,[1],inactive
same,outcome,[2],inactive
same,outcome,[3],inactive
same,AC50,[4],37.3 µM (active)
same,outcome,[5],inactive
same,outcome,[6],inactive
same,outcome,[7],inactive
same,outcome,[8],inactive
same,outcome,[9],inactive
same,outcome,[10],inactive
same,outcome,[11],inactive
same,AC50,[12],100 µM (active)
same,outcome,[13],inactive
same,outcome,[14],inactive
same,outcome,[15],inactive
same,AC50,[16],100 µM (active)
same,outcome,[17],inactive
CC/C=C\CCOC(C)OCC (centres undefined),outcome,[1],inactive
same,outcome,[2],inactive
same,outcome,[3],inactive
same,outcome,[4],inactive
same,outcome,[5],inactive
same,outcome,[6],inactive
same,outcome,[7],inactive
same,outcome,[8],inactive
same,outcome,[9],inactive
same,outcome,[10],inactive
same,outcome,[11],inactive
same,outcome,[12],inactive
same,outcome,[13],inactive
same,outcome,[18],inactive
same,outcome,[15],inactive
same,outcome,[16],inactive
same,outcome,[17],inactive
CCCC1CCC(=O)CC1,outcome,[1],inactive
same,outcome,[2],inactive
same,outcome,[3],inactive
same,outcome,[4],inactive
same,AC50,[5],44.4 µM (active)
same,outcome,[6],inactive
same,outcome,[7],inactive
same,outcome,[8],inactive
same,outcome,[9],inactive
same,outcome,[10],inactive
same,outcome,[11],inactive
same,outcome,[12],inactive
same,outcome,[13],inactive
same,outcome,[14],inactive
same,outcome,[15],inactive
same,outcome,[16],inactive
same,outcome,[17],inactive
C=C1CC[C@H]2O[C@]2(C)CC[C@@H]2[C@@H]1CC2(C)C,outcome,[1],inactive
same,outcome,[2],inactive
same,AC50,[3],191 µM (active)
same,outcome,[4],inactive
same,outcome,[5],inactive
same,outcome,[6],inactive
same,outcome,[7],inactive
same,outcome,[8],inactive
same,outcome,[9],inactive
same,outcome,[10],inactive
same,outcome,[12],inactive
same,outcome,[13],inactive
same,outcome,[18],inactive
same,outcome,[14],inactive
same,outcome,[15],inactive
same,outcome,[16],inactive
same,outcome,[17],inactive
CCCCCCCCSCc1cc(C)c(O)c(CSCCCCCCCC)c1,outcome,[1],inactive
same,outcome,[2],inactive
same,outcome,[3],inactive
same,outcome,[4],inactive
same,outcome,[5],inactive
same,outcome,[6],inactive
same,outcome,[7],inactive
same,outcome,[8],inactive
same,outcome,[9],inactive
same,outcome,[10],inactive
same,outcome,[11],inactive
same,outcome,[12],inactive
same,outcome,[13],inactive
same,outcome,[14],inactive
same,outcome,[15],inactive
same,outcome,[16],inactive
same,outcome,[17],inactive
C=CC(C)(CCC=C(C)C)OC(=O)CC (centres undefined),outcome,[1],inactive
same,outcome,[2],inactive
same,outcome,[3],inactive
same,outcome,[4],inactive
same,outcome,[5],inactive
same,outcome,[6],inactive
same,outcome,[7],inactive
same,outcome,[8],inactive
same,outcome,[9],inactive
same,outcome,[10],inactive
same,outcome,[11],inactive
same,outcome,[12],inactive
same,outcome,[13],inactive
same,outcome,[18],inactive
same,outcome,[15],inactive
same,outcome,[16],inactive
CN(C)c1ccc(C=O)cc1,outcome,[1],inactive
same,outcome,[2],inactive
same,outcome,[3],inactive
same,outcome,[4],inactive
same,outcome,[5],inactive
same,outcome,[6],inactive
same,outcome,[7],inactive
same,outcome,[8],inactive
same,outcome,[9],inactive
same,outcome,[10],inactive
same,outcome,[12],inactive
same,outcome,[13],inactive
same,outcome,[18],inactive
same,outcome,[14],inactive
same,outcome,[15],inactive
same,outcome,[16],inactive
same,outcome,[17],inactive
CCCCCCCCCCCCCCCCCC(=O)OCCCCCCCCCCCCCC(C)C,outcome,[1],inactive
same,outcome,[2],inactive
same,outcome,[3],inactive
same,outcome,[4],inactive
same,outcome,[5],inactive
same,outcome,[6],inactive
same,outcome,[7],inactive
same,outcome,[8],inactive
same,outcome,[9],inactive
same,outcome,[11],inactive
same,outcome,[12],inactive
same,outcome,[13],inactive
same,outcome,[14],inactive
same,outcome,[15],inactive
same,outcome,[16],inactive
same,outcome,[17],inactive
